High-throughput results as filed in PubChem.
Only some compounds are listed: those with a hit (about 6.7% of all), similar ones and a draw of the others.
C diff HTS – C. difficile growth inhibitors, primary screen, HTS; growth activity, negative = inhibition, % at 16 µg/mL (by protocol); 0.25% of 86,000 active; AID 1259249, 2017; Clostridium difficile clinical isolate growth, OD600, 24 h; hits give low values;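 active means mean growth activity at or below -80% and every replicate also at or below -80%; inconclusive means mean at or below -80% but some replicate above -80%; inactive means mean growth activity above -80%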;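 further: 0% = DMSO wells and -100% = levofloxacin 16 µg/mL wells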
Pf Dd2 inh – P. falciparum Dd2 growth inhibitors, primary screen, SYBR Green fluorescence, single dose replicates. 72 h; hits give low values. 2.3% of 94,000 active. activity change, % at 10 µM; in the data active means activity change below about -80%; inconclusive means no clear call, values can overlap the other calls
T cruzi growth-1 – T. cruzi intracellular proliferation inhibitors, primary screen, cell-based, beta-gal Tulahuen parasites, NIH3T3 host, luminescence | T. cruzi beta-gal in NIH3T3, GalScreen luminescence, 90 h | 5.9% of 77,000 active | inhibition, % at 8.34 µM;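 active means mean inhibition above about 93%, with at least 55% of replicates each passing it, limit read from the data, passing the limit was not always enough; inconclusive means only one of those two conditions holds; inactive means neither condition holds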
T cruzi growth-2 – T. cruzi intracellular proliferation inhibitors, confirmation, cell-based, NIH3T3 host, beta-gal parasite, luminescence, cherry-pick | shares compounds with T cruzi growth-1 | T. cruzi beta-gal in NIH3T3, GalScreen luminescence, 90 h | inhibition, % at 8.35 µM | 72% of 5,600 active;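 active means mean replicate inhibition above about 95% and at least 55% of replicates individually reaching it, limit read from the data; inconclusive means only one of the two criteria is met; inactive means neither criterion is met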
T cruzi growth-3 – inhibitors of intracellular T. cruzi replication, confirmation, NIH3T3 host cells, beta-gal parasites, cherry-pick, set 2. AID 651740, 2012. inhibition, % at 2.09 µM. 21% of 5,600 active. T. cruzi beta-gal in NIH3T3, GalScreen luminescence, 90 h. shares compounds with T cruzi growth-1;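 active means mean inhibition above about 95%, with at least 55% of replicates also reaching it, limit read from the data; inconclusive means meets just one of the two conditions; inactive means meets neither condition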;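 further: plate controls were neutral control median for no effect and positive control median for full effect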
NIH3T3 tox – cytotoxicity in mouse NIH/3T3 fibroblasts, confirmation, cytotoxicity control for T. cruzi proliferation inhibitor project, cell-based, cherry-pick, single point; 14% of 5,600 active; AID 651742, 2012; cytotoxicity (signal decrease), % at 8.35 µM; NIH/3T3 viability, CellTiter-Glo ATP luminescence, 90 h; shares compounds with T cruzi growth-1;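 active means mean signal decrease across replicates above about 35% based on untreated-well scatter, with enough replicates individually passing, limit read from the data; inconclusive means no rule stated though some were filed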;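 further: 0% = median of neutral control wells and 100% = median of positive control wells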
3T3 cytotox 2 – NIH/3T3 fibroblast cytotoxicity, confirmation, cytotoxicity control, cell-based, cherry-pick, single point, set 2; shares compounds with T cruzi growth-1; NIH/3T3 viability, CellTiter-Glo ATP luminescence, 90 h; inhibition, % at 24.9 µM; 56% of 5,600 active; AID 651744, 2012;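 active means mean loss of cell viability signal at or above a set limit, and enough replicates individually reaching it; inconclusive means meets only the mean limit or only the replicate share; inactive means meets neither condition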;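 further: 0% = median of neutral control wells and 100% = median of positive control wells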
Numbers without * were called inactive; ? = inconclusive; nt = no result given.

SMILES | C diff HTS | Pf Dd2 inh | T cruzi growth-1 | T cruzi growth-2 | T cruzi growth-3 | NIH3T3 tox | 3T3 cytotox 2
C[C@@H]1CCCCO[C@@H](CN(C)CC2CCCCC2)[C@@H](C)CN([C@H](C)CO)C(=O)c2cc(NC(=O)Nc3ccc(F)cc3)ccc2O1 | 13 | -68 | 117* | 100* | 109* | 29 | 103*
CN(C)C(=O)c1ccc(-c2ccc([C@@H]3[C@@H](CO)N4CCCCN(C(=O)C5CCC5)C[C@H]34)cc2)cc1 | -5 | 6 | 49 | nt | nt | nt | nt
CN1c2ccc(Br)cc2[C@H]2[C@H](CCN2S(=O)(=O)c2cccc(F)c2)[C@@H]1CO | -12 | 32 | 117* | 103* | 89 | 34 | 23
C[C@H](CO)N1C[C@H](C)[C@H](CN(C)S(=O)(=O)c2ccc(Cl)cc2)OCCCC[C@H](C)Oc2ccc(NC(=O)Nc3cccc4ccccc34)cc2C1=O | -3 | -22 | 98* | 111* | 102* | 26 | ?
COCC(=O)N1CC[C@H]2[C@@H]1c1cc(-c3ccccc3)ccc1N(C)[C@H]2CO | 2 | 22 | 71 | nt | nt | nt | nt
CO[C@H]1CN(C)C(=O)c2cc(NC(C)=O)ccc2OC[C@@H](C)N(C(=O)c2ccncc2)C[C@H]1C | -1 | 5 | -18 | nt | nt | nt | nt
CO[C@@H]1CN(C)C(=O)c2ccc(NC(=O)NC(C)C)cc2OC[C@@H](C)N(CCC(F)(F)F)C[C@@H]1C | nt | -8 | 19 | nt | nt | nt | nt
Cc1ccc(S(=O)(=O)N(C)C[C@H]2OCCCC[C@H](C)Oc3ccc(NS(=O)(=O)c4cccs4)cc3C(=O)N([C@@H](C)CO)C[C@@H]2C)cc1 | nt | -50 | 86 | nt | nt | nt | nt
C/C=C/c1ccc2c(c1)O[C@H](CN(C)C(=O)Nc1ccc(F)cc1)[C@H](C)CN([C@@H](C)CO)S2(=O)=O | 6 | -2 | 77 | nt | nt | nt | nt
C[C@@H]1CCCCO[C@@H](CN(C)Cc2ccc3c(c2)OCO3)[C@@H](C)CN([C@@H](C)CO)C(=O)c2cc(NS(=O)(=O)c3ccc(Cl)cc3)ccc2O1 | nt | -23 | 93 | nt | nt | nt | nt
C[C@@H]1CCCCO[C@@H](CN(C)Cc2ccc(C(F)(F)F)cc2)[C@H](C)CN([C@H](C)CO)C(=O)c2cc(NC(=O)Nc3cccc4ccccc34)ccc2O1 | 6 | -4 | ? | 105* | 115* | 30 | 14
C[C@H](O)C#Cc1ccc([C@H]2[C@@H](CO)N3CCCCN(S(=O)(=O)c4ccccc4)C[C@@H]23)cc1 | -1 | -14 | 90 | nt | nt | nt | nt
O=C(N[C@H]1CC[C@H](CCn2cc(-c3ccccn3)nn2)O[C@H]1CO)c1ccncc1 | -1 | -15 | 31 | nt | nt | nt | nt
CC(C)C#Cc1cnc2c(c1)C(=O)N([C@H](C)CO)C[C@H](C)[C@@H](CN(C)Cc1cncnc1)O2 | 1 | 26 | -36 | nt | nt | nt | nt
CO[C@@H]1CN(C)C(=O)c2ccc(NC(=O)NC(C)C)cc2OC[C@@H](C)N(Cc2ccccn2)C[C@@H]1C | nt | -12 | 64 | nt | nt | nt | nt
O=C(Nc1cc(F)ccc1F)N1CCCCN2[C@H](CO)[C@@H](c3ccc(-c4ccncc4)cc3)[C@@H]2C1 | 13 | -16 | 88 | nt | nt | nt | nt
COc1ccc2c3c([nH]c2c1)[C@H](CO)N(C(=O)NC(C)C)CC31CCN(C(=O)NC(C)C)CC1 | 1 | 9 | nt | nt | nt | nt | nt
C[C@H](CO)N1C[C@H](C)[C@@H](CN(C)S(=O)(=O)c2ccccc2F)OCc2ccccc2-c2c(n(C)c3ccccc23)C1=O | -6 | 22 | -107 | nt | nt | nt | nt
COc1cccc(-c2ccc3c(c2)[C@@H]2[C@@H](CCN2C(=O)C2CCCC2)[C@@H](CO)N3)c1 | -7 | -77 | nt | nt | nt | nt | nt
COc1cccc(NC(=O)N2CC(=O)N3[C@H](C2)[C@H](c2ccc(C#CCC4CCCC4)cc2)[C@@H]3CO)c1 | 70 | -44 | nt | nt | nt | nt | nt
CN1c2ccc(-c3ccc(F)cc3)cc2[C@@H]2[C@@H](CCN2C(=O)Cc2ccccn2)[C@H]1CO | -10 | -28 | 10 | nt | nt | nt | nt
C[C@H]1CN([C@@H](C)CO)S(=O)(=O)c2ccc(-c3ccccc3)cc2O[C@H]1CN(C)Cc1cccc(F)c1 | 15 | -43 | 119* | 94 | 102* | 25 | 107*
COc1ccccc1-c1ccc([C@H]2[C@H](CO)N3CCCCN(Cc4ccncc4)C[C@@H]23)cc1 | -7 | -19 | 77 | nt | nt | nt | nt
O=C(N[C@H]1CC[C@@H](CC(=O)N2CCCCC2)O[C@@H]1CO)c1ccc2c(c1)OCO2 | 3 | 10 | -19 | nt | nt | nt | nt
O=C(c1ccc(F)cc1)N1CC[C@@H]2[C@H]1c1cc(-c3ccccc3F)ccc1N[C@@H]2CO | 3 | -76 | 100* | 95* | 70 | 10 | 103*
SMILES | C diff HTS | Pf Dd2 inh | T cruzi growth-1 | T cruzi growth-2 | T cruzi growth-3 | NIH3T3 tox | 3T3 cytotox 2
C[C@@H]1CCCCO[C@@H](CN(C)C(=O)Nc2ccccc2)[C@@H](C)CN([C@@H](C)CO)C(=O)c2cc(NC(=O)Nc3ccc(C(F)(F)F)cc3)ccc2O1 | -7 | ? | nt | nt | nt | nt | nt
C[C@H]1CCCCO[C@@H](CN(C)C)[C@@H](C)CN([C@@H](C)CO)C(=O)c2cc(NC(=O)Nc3ccc(C(F)(F)F)cc3)ccc2O1 | 12 | -10 | 38 | nt | nt | nt | nt
CCC(=O)N(C)C[C@H]1Oc2cc(C#CCN(C)C)ccc2S(=O)(=O)N([C@H](C)CO)C[C@H]1C | -1 | 5 | 66 | nt | nt | nt | nt
C[C@H](CO)N1C[C@H](C)[C@@H](CN(C)C(=O)Cc2ccncc2)Oc2cc(C#CC3CCCC3)ccc2S1(=O)=O | 2 | -85* | 122* | 108* | 87 | 1 | ?
COCC#Cc1ccc([C@@H]2[C@H](CO)N3CCCCN(S(=O)(=O)c4cccc(OC)c4)C[C@@H]23)cc1 | -4 | -45 | 107* | 103* | 38 | 32 | 45*
Cc1noc(C)c1S(=O)(=O)N(C)C[C@H]1OCCCC[C@@H](C)Oc2ccc(NS(=O)(=O)c3ccc(F)cc3)cc2C(=O)N([C@@H](C)CO)C[C@H]1C | -16 | -40 | 97* | 103* | 81 | -16 | 8
C[C@H](CO)N1C[C@H](C)[C@H](CN(C)S(=O)(=O)c2cccs2)OCCCC[C@H](C)Oc2ccc(NC(=O)NC3CCCCC3)cc2C1=O | -12 | -44 | 101* | 88 | 24 | 22 | -6
Cc1ccc(S(=O)(=O)Nc2ccc3c(c2)C(=O)N([C@H](C)CO)C[C@H](C)[C@H](CN(C)C(=O)C2CCCCC2)OCCCC[C@H](C)O3)cc1 | -3 | -23 | 84 | nt | nt | nt | nt
C[C@@H]1CN([C@H](C)CO)C(=O)c2cc(NS(C)(=O)=O)ccc2O[C@@H](C)CCCCO[C@H]1CN(C)S(=O)(=O)c1ccc(F)cc1 | -2 | -32 | 43 | nt | nt | nt | nt
N#C[C@@H]1[C@H](c2ccc(C#CCC3CCCC3)cc2)[C@@H](CO)N1C(=O)CN1CCOCC1 | -4 | -19 | 101* | 106* | 69 | -7 | 82*
